The test has as its system Trypanosoma brucei. The test can be described thus: Trypanosoma brucei 72 hour study. It is filed as functional, organism-based. Further details: scale not given: in the data most compounds retested in dose-response had high values.

The structures appear in SMILES notation. Out of some 66,000 compounds screened, about 960 (1.5%) showed an effect of 50% or more. For the sample, strong results were picked, then their nearest neighbours and some compounds at random.

Regarding `N#Cc1cn(C2CC2)c(=O)n(Cc2cc(-c3cccs3)on2)c1=O`, the “Percent Effect” value (30.3 µM, […]) is listed as -130.2%.

As to `Cc1nc(NC(=O)C2CCCN(C(=O)C3CC3)C2)sc1C` (stereo unspecified), for the setting “30 µM, 30.03 µM”, the “Percent Effect” value is -11.09%.

Regarding `CC(C)NC(=O)N1CC[C@H]2N(C)CC[C@@]2(C(=O)Nc2cccnc2)CC1`, the “Percent Effect” value (30.3 µM, […]) is -97.82%.

Turning to `O=C(C1CCC1)N1C[C@@H]2CC[C@H](C1)N(S(=O)(=O)c1cccnc1)C2`, for the setting “30 µM, 30.03 µM”, the “Percent Effect” value is -15.99%.

Turning to `Fc1ccc(N2CCCN(c3ccc(Cn4ccnc4)cn3)CC2)cc1`, the “Percent Effect” value (30 µM, 30.03 µM) is -16.3%.

For the compound `COc1cc2c(c(OC)c1OC)CCN(CCN1CCCCC1)CC2`, the “Percent Effect” value (30 µM, 30.03 µM) is -20.4%.

Take `O=C(O)C(F)(F)F.O=C(O)C(F)(F)F.O=C1NC2(CCN(Cc3ccc(F)cc3)CC2)CC1c1ccncc1` (stereo unspecified): the “Percent Effect” value (30 µM, 30.03 µM) is 28.32%.

With `Cc1cc(C(F)(F)F)nc(CCNC(C)Cn2ccnc2)n1` (stereo unspecified), for the setting “30 µM, 30.03 µM”, the “Percent Effect” value was determined as -48.3%.

As to `Cc1cc(O)ccc1-c1cc(-c2cnn(C)c2C2CC2)c(C#N)c(N)n1`, the “Percent Effect” value (30.3 µM, […]) amounted to 53.81%.

On to `O=C(COC1CCCC1)N1C[C@@H]2COC[C@]2(COc2cccnc2)C1.O=C(O)C(F)(F)F`, for which the “Percent Effect” value (30.3 µM, […]) is -69.72%.

As for `O=C(NCCn1cccc1)C1CCCOC1` (stereo unspecified), the “Percent Effect” value (30 µM, 30.03 µM) was 2.367%.

`CC(C)N(C)Cc1cnc2n1CCN(C(=O)Cc1ccsc1)C2.O=C(O)C(F)(F)F`: for the setting “30 µM, 30.03 µM”, the “Percent Effect” value is -22.47%.

As for `CCn1c(CN2CCC(O)(c3ccc4c(c3)OCO4)CC2)cnc1SC.O=C(O)CC(O)(CC(=O)O)C(=O)O`, where the note is “30.3 µM, […]”, the “Percent Effect” value is given as -5.268%.

With `CN(C(=O)Cc1ccc(NC(=O)NC2CCC2)cc1)c1ccccc1`, the “Percent Effect” value (30 µM, 30.03 µM) is -6.814%.

With `CC(C)N(C)Cc1cnc2n1CCN(CCc1ccccc1)C2.O=C(O)C(F)(F)F.O=C(O)C(F)(F)F`, the “Percent Effect” value (30 µM, 30.03 µM) was determined as 55.49%.

As for `Cc1cc(C)c2cc(CNCc3ccco3)c3nn(C)c(=O)n3c2c1`, the “Percent Effect” value (30.3 µM, […]) is listed as 8.532%.

Consider `COc1cccc(NC(=O)N(CCO)Cc2ccsc2)c1`, for which the “Percent Effect” value (30 µM, 30.03 µM) is 51.17%.

Regarding `COc1cc(N2CCC3(CCN(Cc4cccnc4)C3=O)C2)ncn1` (stereo unspecified), the “Percent Effect” value (30.3 µM, […]) worked out at -84.3%.

Regarding `Cn1cnnc1S(=O)(=O)C1CCN(S(=O)(=O)c2ccccc2F)CC1`, the “Percent Effect” value (30 µM, 30.03 µM) is on record as -32%.

Take `Cc1noc(C)c1CN1CC[C@@H](OCC2CC2)[C@@H](Cc2ccccc2)C1.O=C(O)C(F)(F)F`: for the setting “30 µM, 30.03 µM”, the “Percent Effect” value is recorded as 12.8%.

Take `COCc1cc(CNC(=O)c2cc(NC(C)=O)ccc2Cl)n[nH]1`: for the setting “30 µM, 30.03 µM”, the “Percent Effect” value is recorded as -15.93%.

In the case of `Cc1nnc2ccc(N3CCC(C(=O)Nc4nccs4)CC3)nn12`, the “Percent Effect” value (30 µM, 30.03 µM) is 0.472%.

As to `Cc1nc(CN2CCC3(CC2)NC(=O)CC3c2ccccc2)cs1.O=C(O)C(F)(F)F` (stereo unspecified), the “Percent Effect” value (30.3 µM, […]) was 10.42%.

Consider `O[C@@H]1CN(c2cnc3ccccc3n2)CC[C@H]1c1ccc2c(c1)OCO2`, for which the “Percent Effect” value (30 µM, 30.03 µM) is reported as -17.33%.

As to `CCN1CCCC(O)(c2nc(C)c(CCOc3ccccc3F)s2)CC1` (stereo unspecified), the “Percent Effect” value (30.3 µM, […]) is -7.056%.

On to `O=C(O)C(F)(F)F.O=C(c1ccc(F)cc1)N1CCC2(CC1)CC(N1CCOCC1)C2`, for which the “Percent Effect” value (30.3 µM, […]) was -59.01%.

`CC(C)C(=O)N1CCC(n2nc(-c3ccco3)ccc2=O)CC1`: where the note is “30.3 µM, […]”, the “Percent Effect” value is listed as -15.18%.

Turning to `Cc1cc(C)c(-n2cccn2)c(CN2CCOCC(CN(C)C)C2)c1` (stereo unspecified), the “Percent Effect” value (30.3 µM, […]) was -14.72%.

Regarding `Cc1cc(C(=O)N2CCN(c3nc4c(C(C)C)cccc4s3)CC2)no1`, the “Percent Effect” value (30 µM, 30.03 µM) is on record as -24.13%.

In the case of `Cc1ccc(-c2nc(CNS(=O)(=O)N(C)C)[nH]c2-c2ccccn2)cc1`, the “Percent Effect” value (30 µM, 30.03 µM) is -19.21%.

With `Cc1nc(-c2ncc(C(=O)NCCNc3ncccc3C)c(O)n2)cs1`, the “Percent Effect” value (30 µM, 30.03 µM) is -1.041%.

Take `COc1ccc(OCc2sc(C3(O)CCCNCC3)nc2C)cc1.Cl` (stereo unspecified): the “Percent Effect” value (30.3 µM, […]) worked out at 57.18%.

On to `O=C(Nc1cccnc1)[C@H]1C[C@@H]2CN(Cc3ccc(F)cc3)C[C@H]1O2`, for which the “Percent Effect” value (30.3 µM, […]) came to -89.84%.

For `Cc1cc(-c2cnc(NCc3cccnc3)nc2C(C)C)on1`, under “30 µM, 30.03 µM”, the “Percent Effect” value was 23.42%.

Turning to `CSc1nccc(N2CCCC(c3nccn3C(C)C)C2)n1` (stereo unspecified), where the note is “30 µM, 30.03 µM”, the “Percent Effect” value is given as -62.98%.

Regarding `c1ccc(-c2nc3c(c(NCc4n[nH]c5c4CCC5)n2)CCNC3)cc1`, where the note is “30 µM, 30.03 µM”, the “Percent Effect” value stood at 50.77%.

In the case of `O=C(Nc1cccnc1)NC1CCN(c2ccccc2OC(F)F)C1` (stereo unspecified), the “Percent Effect” value (30 µM, 30.03 µM) is listed as -24.57%.

As for `COC(=O)C(CCSC)NC(=O)Cc1c(C)nn(-c2ccccc2)c1C` (stereo unspecified), the “Percent Effect” value (30.3 µM, […]) is given as 100.4%.

Take `COc1ccc(C)cc1NC(=O)Nc1cnc(N2CCN(C)CC2)nc1`: the “Percent Effect” value (30 µM, 30.03 µM) is given as 53.87%.

Turning to `COCCNC(=O)N1CCCC1COc1ccccc1` (stereo unspecified), the “Percent Effect” value (30.3 µM, […]) is -9.999%.

As to `O=C(CCc1cccs1)N1CCc2[nH]nc(COc3ccccc3)c2C1`, under “30 µM, 30.03 µM”, the “Percent Effect” value is given as 68.24%.

For the compound `Cc1ccc2c(c1)C1(CCNCC1)CN2C(=O)C(C)C`, where the note is “30.3 µM, […]”, the “Percent Effect” value is -10.81%.

For the compound `O=C(CC1CC1)N1CCC2(CC1)CN(c1ncccn1)CCO2`, the “Percent Effect” value (30 µM, 30.03 µM) was determined as 61.77%.

In the case of `O=C(O)C(F)(F)F.O=C(c1cccc(Cl)c1)N1CCCn2c(CN3CCCCC3)nnc2C1`, under “30 µM, 30.03 µM”, the “Percent Effect” value is on record as 5.337%.

On to `COc1ccc(CN2CCn3c(C(=O)N(C)C)cnc3C2)cc1.O=C(O)C(F)(F)F`, for which the “Percent Effect” value (30.3 µM, […]) was -109.7%.

Turning to `CN1CCN(c2nc(-c3cnn(C)c3)cs2)CC1`, the “Percent Effect” value (30 µM, 30.03 µM) was -14.69%.

Source of the values: ChEMBL document CHEMBL3988442, “University of Dundee, Small-Polar-MMV Screening Library” (2021).
